Test results: PubChem BioAssay (Tox21)
Values joined by “and” are separate entries in the source; they are usually repeats but may differ in a detail not shown here. Identical values can stand only once. Results filed as inconclusive are left out. Where a call stands in place of a potency, no number is given. More than one record can exist for a structure, and the calls need not agree. Active and inactive are the calls of the source. Unless noted, calls come from the whole dose curve.

Columns and labels:
[1] = Nuclear factor erythroid 2-related factor 2/antioxidant responsive element (Nrf2/ARE) small molecule agonists: luciferase reporter gene qHTS assay in human keratinocytes (AID 1919969); note: nearly all actives have a fitted effect of over 35% in size; note: potency is the fitted concentration of half-maximal effect
[2] = target: Gonadotropin-releasing hormone receptor (Homo sapiens) (UniProt P30968); assay: Human gonadotropin-releasing hormone receptor (GnRHR) small molecule agonists, calcium flux assay in GnRHR-HEK293 cells (AID 1920063); note: nearly all actives have a fitted effect of over 35% in size
Chain of Gonadotropin-releasing hormone receptor (Homo sapiens) (P30968 whole entry, looked up): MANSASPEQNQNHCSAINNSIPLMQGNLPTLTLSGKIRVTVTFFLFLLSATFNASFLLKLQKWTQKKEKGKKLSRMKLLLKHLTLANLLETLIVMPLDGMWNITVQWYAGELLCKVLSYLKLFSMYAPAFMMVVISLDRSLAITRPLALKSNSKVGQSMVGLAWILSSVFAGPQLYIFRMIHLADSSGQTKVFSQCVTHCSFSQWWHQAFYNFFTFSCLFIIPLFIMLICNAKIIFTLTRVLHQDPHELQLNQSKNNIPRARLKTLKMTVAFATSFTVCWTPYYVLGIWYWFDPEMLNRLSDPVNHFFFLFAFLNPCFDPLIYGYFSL
Method in brief: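 Agonist mode: compounds at 15 concentrations, in triplicate, went onto calcium dye-loaded GnRHR-HEK293 cells. Intracellular calcium was then followed as 480/540 nm fluorescence at 1 s intervals over 3 min.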

[3] = target: KiSS-1 receptor (Homo sapiens) (UniProt Q969F8); assay: Human kisspeptin (KISS1R) small molecule agonists, calcium flux assay in KISS1R-HEK293 cells (AID 1920064; active = well fitted activation curve with a large enough effect in the repeat runs)
Chain of KiSS-1 receptor (Homo sapiens) (Q969F8 whole entry, looked up): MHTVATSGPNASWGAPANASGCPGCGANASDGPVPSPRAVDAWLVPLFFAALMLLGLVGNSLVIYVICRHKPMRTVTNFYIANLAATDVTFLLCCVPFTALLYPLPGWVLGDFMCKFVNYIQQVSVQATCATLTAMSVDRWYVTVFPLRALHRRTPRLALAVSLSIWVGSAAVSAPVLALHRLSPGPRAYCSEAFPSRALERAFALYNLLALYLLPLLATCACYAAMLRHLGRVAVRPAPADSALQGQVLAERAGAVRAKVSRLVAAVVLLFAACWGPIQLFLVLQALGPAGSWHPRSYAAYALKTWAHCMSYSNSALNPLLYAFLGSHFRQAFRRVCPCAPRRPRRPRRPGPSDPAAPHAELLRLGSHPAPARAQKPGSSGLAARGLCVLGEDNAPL
Method in brief: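 Agonist mode: intracellular calcium rise tracked at 1 s intervals over 3 min (480/540 nm) immediately after compound addition to dye-loaded KISS1R-HEK293 stable cells. Each compound tested at 15 concentrations in triplicate.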

[4] = G protein-coupled receptor (GPCR) small molecule agonists, calcium flux assay: HEK293 wild type cell line counter screen (AID 1920065)
Method in brief: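 Calcium flux counter screen: compound added in agonist mode at 15 concentrations in triplicate to dye-loaded parental HEK293 cells. Fluorescence (480/540) read kinetically for 3 min; ATP served as positive control.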

[5] = p53 small molecule agonists, cell-based qHTS assay with human liver microsomes (AID 1963577);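 note: p53 response element beta-lactamase reporter cells with liver microsomes plus NADPH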
Method in brief: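 16 h, 37 C exposure of p53RE-bla cells to compounds with human liver microsomes and NADPH (0.5 mg/mL final each); detection via LiveBLAzer mixture, 2 h dark at room temperature.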

[6] = p53 small molecule agonists, cell-based qHTS assay with rat liver microsomes (AID 1963578)
Method in brief: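 With rat liver microsomes and NADPH present (0.5 mg/mL final each), p53RE-bla cells are treated with compound for 16 h at 37 C. LiveBLAzer detection mixture is then applied for 2 h at room temperature in the dark.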

[7] = p53 small molecule agonists, cell-based qHTS assay with human liver microsomes: qHTS cell viability counter screen (AID 1963579); note: nearly all actives have a fitted effect of over 45% in size; note: potency is the fitted concentration of half-maximal effect
Method in brief: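 In this multiplexed counter screen, the reporter plates were subsequently treated with CellTiter-Glo so that cell viability, reflected by luminescence, could be recorded for p53RE-bla cells dosed 16 h with compounds under microsomal activation (HLM and NADPH).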

[8] = p53 small molecule agonists, cell-based qHTS assay with rat liver microsomes: qHTS cell viability counter screen (AID 1963580); note: nearly all actives have a fitted effect of over 45% in size
Method in brief: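 After the beta-lactamase ratio was read, CellTiter-Glo was added to the same wells and luminescence measured at 30 min; cells had been treated 16 h at 37 C with compounds, rat liver microsomes and NADPH (0.5 mg/mL final each).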

[9] = p53 small molecule agonists, cell-based qHTS assay: qHTS cell viability counter screen (AID 1963581); note: nearly all actives have a fitted effect of over 45% in size; note: potency is the fitted concentration of half-maximal effect
Method in brief: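 Counter screen read by CellTiter-Glo luminescence (ATP content, 30 min at room temperature), run in the same wells as the beta-lactamase reporter read. HCT-116 p53RE-bla cells saw compounds for 16 h at 37 C.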

[10] = p53 small molecule agonists, cell-based qHTS assay (AID 1963582; active = well fitted activation curve with a large enough effect in the signal ratio in the repeat runs, not every such curve was filed as active; the % refers to the signal ratio)
Method in brief: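 Read-out is beta-lactamase FRET fluorescence after 2 h at room temperature with LiveBLAzer B/G substrate. p53 response element-bla cells were treated 16 h at 37 C with compounds in DMSO, added 5 h after seeding.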

[11] = target: 5-hydroxytryptamine receptor 2A (Homo sapiens) (UniProt P28223); assay: 5-hydroxytryptamine receptor 2A (HTR2A) small molecule antagonists, cell-based qHTS assay (AID 1963586); note: nearly all actives have a fitted effect of over 45% in size
Chain of 5-hydroxytryptamine receptor 2A (Homo sapiens) (P28223 whole entry, looked up): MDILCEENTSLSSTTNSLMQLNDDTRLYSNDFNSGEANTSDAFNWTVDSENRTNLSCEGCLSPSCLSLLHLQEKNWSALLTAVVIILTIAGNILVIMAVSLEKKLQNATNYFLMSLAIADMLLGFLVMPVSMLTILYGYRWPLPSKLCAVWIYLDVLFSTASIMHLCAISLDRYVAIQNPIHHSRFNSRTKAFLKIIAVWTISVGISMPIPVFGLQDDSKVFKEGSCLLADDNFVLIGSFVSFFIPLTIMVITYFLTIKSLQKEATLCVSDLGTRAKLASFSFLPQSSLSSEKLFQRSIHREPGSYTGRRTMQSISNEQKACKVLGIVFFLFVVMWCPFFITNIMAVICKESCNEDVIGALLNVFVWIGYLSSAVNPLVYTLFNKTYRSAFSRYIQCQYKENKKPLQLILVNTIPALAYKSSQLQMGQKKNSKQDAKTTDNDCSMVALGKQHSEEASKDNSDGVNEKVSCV
Method in brief: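 CHO cells stably expressing human HTR2A were plated for 18 h at 37 C, then loaded with calcium dye for 1 h. Compounds were preincubated 5 min at room temperature before DOI (4 nM solution) was added. Kinetic fluorescence was read for 3 min.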

[12] = target: 5-hydroxytryptamine receptor 2A (Homo sapiens) (UniProt P28223); assay: 5-hydroxytryptamine receptor 2A (HTR2A) small molecule agonists, cell-based qHTS assay (AID 1963587); note: nearly all actives have a fitted effect of over 30% in size
Method in brief: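 CHO cells stably expressing human HTR2A, plated 18 h, loaded with calcium dye 1 h at 37 C. Agonist mode: compounds added and intracellular calcium fluorescence recorded kinetically for 2 min at 1 sec intervals.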

[13] = target: Muscarinic acetylcholine receptor M1 (Homo sapiens) (UniProt P11229); assay: Cholinergic receptor muscarinic 1 (CHRM1) small molecule antagonists, cell-based qHTS assay (AID 1963588); note: nearly all actives have a fitted effect of over 40% in size; note: potency is the fitted concentration of half-maximal effect
Chain of Muscarinic acetylcholine receptor M1 (Homo sapiens) (P11229 whole entry, looked up): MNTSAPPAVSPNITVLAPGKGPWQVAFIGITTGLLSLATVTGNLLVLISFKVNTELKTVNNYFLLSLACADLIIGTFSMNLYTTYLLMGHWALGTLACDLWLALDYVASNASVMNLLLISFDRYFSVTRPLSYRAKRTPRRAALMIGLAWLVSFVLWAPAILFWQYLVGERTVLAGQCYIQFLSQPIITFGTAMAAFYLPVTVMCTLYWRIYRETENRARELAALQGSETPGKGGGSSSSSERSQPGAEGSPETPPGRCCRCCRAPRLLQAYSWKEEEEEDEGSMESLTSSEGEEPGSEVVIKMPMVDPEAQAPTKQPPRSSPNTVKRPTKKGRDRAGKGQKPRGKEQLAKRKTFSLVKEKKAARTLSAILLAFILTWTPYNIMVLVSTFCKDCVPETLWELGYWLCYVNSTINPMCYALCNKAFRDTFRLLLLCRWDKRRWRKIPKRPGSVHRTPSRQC
Method in brief: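 Compounds were tested at 15 concentrations in three independent runs. Dye-loaded CHRM1-CHO cells were exposed 5 min at room temperature before stimulation by acetylcholine added at 50nM. Intracellular calcium was read kinetically on FDSS for 3 min.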

[14] = target: Muscarinic acetylcholine receptor M1 (Homo sapiens) (UniProt P11229); assay: Cholinergic receptor muscarinic 1 (CHRM1) small molecule agonists, cell-based qHTS assay (AID 1963589); note: nearly all actives have a fitted effect of over 35% in size
Method in brief: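 Agonist-mode calcium-flux screen: compounds at 15 concentrations, three independent runs, were pin-transferred onto dye-loaded human CHRM1-CHO cells. Fluorescence was then recorded kinetically every second over minutes.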

[15] = cAMP Responsive Elements (CRE) small molecule agonists, cell-based qHTS assay (AID 1963590); note: potency is the fitted concentration of half-maximal effect
Method in brief: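 Agonist mode: compound added to CRE-bla HEK 293T cells (2,000/well, 18 h after plating) for 3 h at 37 C/5% CO2. Reporter activity detected via FRET beta-lactamase substrate, 2 h room-temperature loading.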

[16] = cAMP Responsive Elements (CRE) small molecule antagonists, cell-based qHTS assay (AID 1963591; active = well fitted inhibition curve with a large enough effect in the signal ratio in the repeat runs, not every such curve was filed as active; the % refers to the signal ratio)
Method in brief: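 Antagonist mode: compounds are added alongside the adenylyl cyclase activator NKH477 (0.25 uM final) to CRE-bla HEK293T cells for 3 h. LiveBLAzer FRET substrate, 2 h at room temperature, reports bla expression.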

[17] = target: Beta-2 adrenergic receptor (Homo sapiens) (UniProt P07550); assay: Adrenergic beta2 receptor (ADRB2) small molecule antagonists, cell-based qHTS assay (AID 1963592); note: series mostly up to about 92 µM; nearly all actives have a fitted effect of over 50% in size
Chain of Beta-2 adrenergic receptor (Homo sapiens) (P07550 whole entry, looked up): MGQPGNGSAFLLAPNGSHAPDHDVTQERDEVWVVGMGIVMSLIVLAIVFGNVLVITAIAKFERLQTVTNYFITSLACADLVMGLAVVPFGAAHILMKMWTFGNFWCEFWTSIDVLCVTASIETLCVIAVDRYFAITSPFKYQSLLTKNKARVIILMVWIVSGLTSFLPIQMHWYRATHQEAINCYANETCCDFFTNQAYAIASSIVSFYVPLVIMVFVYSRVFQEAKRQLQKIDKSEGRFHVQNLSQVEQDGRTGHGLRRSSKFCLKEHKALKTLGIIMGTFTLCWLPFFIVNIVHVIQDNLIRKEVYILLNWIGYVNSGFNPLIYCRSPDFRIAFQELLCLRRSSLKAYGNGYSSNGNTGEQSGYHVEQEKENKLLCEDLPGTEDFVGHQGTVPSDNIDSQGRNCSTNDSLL
Method in brief: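 Assay format: CHO-ADRB2 cells, 18-20hr seeding at 37C/5% CO2, then compound plus 1nM isoproterenol agonist mix for 0.5hr RT. Homogeneous time-resolved fluorescence cAMP detection after 1hr, expressed as 665/615 nm ratio.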

[18] = target: Beta-2 adrenergic receptor (Homo sapiens) (UniProt P07550); assay: Adrenergic beta2 receptor (ADRB2) small molecule agonists, cell-based qHTS assay (AID 1963593);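 note: CHO cells stably overexpressing human ADRB2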
Method in brief: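 CHO cells stably over-expressing ADRB2 were plated overnight at 37C, then dosed with compounds plus a stimulation mix containing 100uM IBMX and 25uM Ro-20-1724 for 0.5hr at room temperature. cAMP was measured by HTRF competition, 1hr.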

[19] = target: D(2) dopamine receptor (Homo sapiens) (UniProt P14416); assay: Dopamine D2 receptor (DRD2) small molecule agonists, cell-based qHTS assay (AID 1963594); note: nearly all actives have a fitted effect of over 35% in size
Chain of D(2) dopamine receptor (Homo sapiens) (P14416 whole entry, looked up): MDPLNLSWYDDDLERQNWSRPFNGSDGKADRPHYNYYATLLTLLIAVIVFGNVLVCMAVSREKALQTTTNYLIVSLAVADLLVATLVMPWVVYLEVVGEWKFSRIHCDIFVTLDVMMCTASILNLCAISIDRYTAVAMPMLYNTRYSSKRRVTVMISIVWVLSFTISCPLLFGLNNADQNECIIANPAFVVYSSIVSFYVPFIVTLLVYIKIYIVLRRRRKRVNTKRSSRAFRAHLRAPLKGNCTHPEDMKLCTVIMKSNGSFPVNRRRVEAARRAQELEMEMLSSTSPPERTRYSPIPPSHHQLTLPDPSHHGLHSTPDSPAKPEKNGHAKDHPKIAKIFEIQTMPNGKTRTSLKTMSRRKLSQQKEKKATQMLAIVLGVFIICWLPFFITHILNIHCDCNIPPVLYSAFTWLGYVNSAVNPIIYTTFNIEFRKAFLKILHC
Method in brief: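 HEK293 cells stably expressing human DRD2, pre-treated with PDE inhibitor Ro20-1724 (0.1 mM final) and compound 10 min at room temperature, then stimulated with NKH477 (200nM […]) for 30 min. cAMP read by HTRF (665/620 nm).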

[20] = target: D(2) dopamine receptor (Homo sapiens) (UniProt P14416); assay: Dopamine D2 receptor (DRD2) small molecule antagonists, cell-based qHTS assay (AID 1963595; active = well fitted inhibition curve with a large enough effect in the signal ratio in the repeat runs, with a control signal flat; the % refers to the signal ratio)
Method in brief: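 DRD2-HEK293; 0.1 mM Ro20-1724; cpd 10 min RT; NKH477 200 nM + quinpirole 12 nM, 30 min RT; HTRF cAMP (cAMP-d2/anti-cAMP cryptate), 665/620 nm ratio after 1 h.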

Row | Structure (SMILES) | Potency [1] | Potency [2] | Potency [3] | Potency [4] | Potency [5] | Potency [6] | Potency [7] | Potency [8] | Potency [9] | Potency [10] | Potency [11] | Potency [12] | Potency [13] | Potency [14] | Potency [15] | Potency [16] | Potency [17] | Potency [18] | Potency [19] | Potency [20]
1 | COCC(C)N(C(=O)CCl)c1c(C)csc1C (stereo unspecified) | 68.6 µM (active) | inactive | inactive | inactive | inactive | inactive | inactive | inactive | inactive | inactive | inactive | inactive | inactive | inactive | inactive | inactive | inactive | inactive | inactive | inactive
2 | COC(=O)c1cc(Oc2ccc(Cl)cc2Cl)ccc1[N+](=O)[O-] | – | – | – | – | inactive | inactive | inactive | inactive | inactive | – | inactive | – | 0.0375 µM (active) | inactive | inactive | inactive | inactive | inactive | inactive | inactive
3 | CN[C@@H](C)[C@H](O)c1ccccc1 | inactive | inactive | inactive | inactive | inactive | inactive | inactive | – | inactive | inactive | inactive | inactive | – | inactive | – | inactive | inactive | inactive | – | inactive
4 | CC(C)(C)C(O)/C(=C\c1ccc(Cl)cc1Cl)n1cncn1 (stereo unspecified) | inactive | inactive | inactive | inactive | inactive | inactive | inactive | inactive | inactive | inactive | inactive | – | inactive | – | – | – | inactive | – | inactive | –
5 | [O-][Br+2]([O-])O | inactive | inactive | inactive | inactive | inactive | inactive | inactive | inactive | inactive | inactive | inactive | inactive | inactive | inactive | inactive | inactive | inactive | – | inactive | inactive
6 | CCN(CC)C(=O)N[C@@H]1C=C2c3cccc4[nH]cc(c34)C[C@@H]2N(C)C1 | inactive | inactive | inactive | inactive | inactive | inactive | inactive | inactive | inactive | inactive | – | – | – | – | inactive | inactive | – | – | – | inactive
7 | COc1ccc(Cc2nccc3cc(OC)c(OC)cc23)cc1OC | inactive | inactive | inactive | inactive | inactive | inactive | inactive | inactive | inactive | – | – | – | – | – | 11.9 µM (active) | inactive | inactive | inactive | inactive | inactive
8 | CC1CCCC1 | – | – | – | – | inactive | – | inactive | inactive | inactive | inactive | – | – | – | – | – | – | – | – | – | –
9 | O=C(N[C@H](c1ccccc1)[C@@H]1CN2CCC1CC2)c1c(Cl)ccc(C(F)(F)F)c1Cl | inactive | inactive | inactive | inactive | inactive | inactive | inactive | inactive | inactive | inactive | inactive | inactive | – | inactive | – | – | inactive | inactive | – | inactive
10 | CCCC[N+](CCCC)(CCCC)CCCC | inactive | inactive | inactive | inactive | inactive | inactive | inactive | inactive | inactive | – | inactive | – | inactive | inactive | – | inactive | inactive | – | inactive | inactive
11 | C[C@]12C/C(=C/O)C(=O)C[C@@H]1CC[C@@H]1[C@@H]2CC[C@@]2(C)[C@H]1CC[C@]2(C)O | 27.6 µM (active) and 6.68 µM (active) | inactive | inactive | inactive | inactive | inactive | 36.7 µM (active) and inactive | inactive | 36.7 µM (active) | – | – | – | – | – | – | – | inactive | – | inactive | inactive
12 | CCCCOCN(C(=O)CCl)c1c(CC)cccc1CC | 24.3 µM (active) | inactive | inactive | inactive | inactive | inactive | inactive | inactive | inactive | – | inactive | inactive | inactive | inactive | – | – | inactive | – | inactive | –
13 | CC(=O)CCc1ccc2c(c1)OCO2 | inactive | inactive | inactive | inactive | inactive | inactive | inactive | – | inactive | inactive | inactive | – | inactive | inactive | inactive | inactive | inactive | inactive | inactive | inactive
14 | C[N+](C)(C)CC1CO1 (stereo unspecified) | inactive | inactive | inactive | inactive | inactive | inactive | inactive | inactive | inactive | inactive | inactive | inactive | inactive | – | inactive | inactive | inactive | – | inactive | inactive
15 | c1cc(OCC2CO2)ccc1Cc1ccc(OCC2CO2)cc1 (stereo unspecified) | 27.4 µM (active) and 27.3 µM (active) | inactive | inactive | inactive | inactive | inactive | inactive | inactive | inactive | – | inactive | inactive | inactive | inactive | – | – | inactive | – | inactive | inactive
16 | S=C=Nc1cccc2ccccc12 | 15.2 µM (active) | inactive | inactive | inactive | inactive | inactive | inactive | – | inactive | inactive | – | – | – | – | inactive | – | inactive | inactive | inactive | inactive
